Measurements from PubChem BioAssay AID1159580 (chemical genetic matrix, 2015).
Several values for one entry are separate records, joined by “and”; a condition that tells them apart may be missing. Equal values may be shown once. Hit rate of the full screen: of about 5,500 compounds, about 2,000 (36%) were called active. Roughly 18% stayed inconclusive and do not appear here. Rule as the data show it: active = normalized growth mostly below about 0.91 (no sharp cut-off); inconclusive = no clear call, values can overlap the other calls; inactive = mostly above about 0.92. The list shows a part of the results.

Test: chemical genetic growth profiling, strain panel (AID 1159580);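 also: tested at 20 µM; growth read once vehicle control cultures reached saturation at 30 °C; 1 = growth at the plate median or of vehicle wells; lower values mean less growth of the strain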
Details: S. cerevisiae deletion strains, growth OD

Measured: normalized growth

Cc1cc(O)c(C=O)c(O)c1C(=O)O
inactive: locus YAL021C, strain ccr4, stronger effect = lower value 0.991 | locus YAL026C, strain drs2, stronger effect = lower value 1.01 | locus YAL030W, strain snc1, stronger effect = lower value 0.997 | locus YBL061C, strain skt5, stronger effect = lower value 1.01 | locus YBR009C, strain hhf1, stronger effect = lower value 1.02 | locus YBR021W, strain FUR4, stronger effect = lower value 1.05 | locus YBR023C, strain chs3, stronger effect = lower value 1.01 | locus YBR171W, strain sec66, stronger effect = lower value 1 | locus YBR229C, strain ROT2, stronger effect = lower value 0.999 | locus YBR231C, strain swc5, stronger effect = lower value 0.99 | locus YBR279W, strain paf1, stronger effect = lower value 0.997 | locus YCL011C, strain gbp2, stronger effect = lower value 1.01 | locus YCL016C, strain dcc1, stronger effect = lower value 1.01 | locus YCL029C, strain bik1, stronger effect = lower value 1.02 | locus YCL061C, strain MRC1, stronger effect = lower value 1.01 | locus YCL069W, strain vba3, stronger effect = lower value 1 | locus YCR088W, strain abp1, stronger effect = lower value 1.01 | locus YDL005C, strain med2, stronger effect = lower value 1.01 | locus YDL035C, strain GPR1, stronger effect = lower value 1.03 | locus YDL040C, strain nat1, stronger effect = lower value 1.01 | locus YDL074C, strain BRE1, stronger effect = lower value 1.06 | locus YDL101C, strain DUN1, stronger effect = lower value 1.03 | locus YDL185W, strain tfp1, stronger effect = lower value 0.987 | locus YDL192W, strain arf1, stronger effect = lower value 1.03 | locus YDR001C, strain nth1, stronger effect = lower value 0.999 | locus YDR069C, strain doa4, stronger effect = lower value 0.977 | locus YDR101C, strain arx1, stronger effect = lower value 1.04 | locus YDR137W, strain rgp1, stronger effect = lower value 1.01 | locus YDR150W, strain NUM1, stronger effect = lower value 0.983 | locus YDR159W, strain sac3, stronger effect = lower value 1.01 | locus YDR162C, strain NBP2, stronger effect = lower value 1.02 | locus YDR195W, strain ref2 0.99 | locus YDR297W, strain sur2, stronger effect = lower value 0.997 | locus YDR318W, strain mcm21, stronger effect = lower value 1 | locus YDR334W, strain swr1, stronger effect = lower value 0.987 | locus YDR335W, strain msn5, stronger effect = lower value 0.991 | locus YDR388W, stronger effect = lower value 0.997 | locus YDR392W, strain spt3, stronger effect = lower value 0.962 | locus YDR502C, strain sam2, stronger effect = lower value 1.03 | locus YEL003W, strain gim4, stronger effect = lower value 0.995 | locus YEL037C, strain rad23, stronger effect = lower value 0.993 | locus YEL061C, strain CIN8 (second series), stronger effect = lower value 0.999 | locus YEL061C, strain CIN8, stronger effect = lower value 1.01 | locus YER015W, strain faa2, stronger effect = lower value 1 | locus YER016W, strain bim1, stronger effect = lower value 1 | locus YER110C, stronger effect = lower value 1.01 | locus YER111C, strain swi4, stronger effect = lower value 1 | locus YER155C, strain BEM2 (second series), stronger effect = lower value 1 | locus YER155C, strain BEM2, stronger effect = lower value 1.01 | locus YER167W, strain BCK2, stronger effect = lower value 1.03 | locus YFR010W, strain ubp6, stronger effect = lower value 0.999 | locus YGL078C, strain dbp3, stronger effect = lower value 1.01 | locus YGL086W, strain mad1, stronger effect = lower value 1.03 | locus YGL167C, strain pmr1, stronger effect = lower value 0.989 | locus YGL173C, strain kem1, stronger effect = lower value 1.01 | locus YGL227W, strain vid30, stronger effect = lower value 0.999 | locus YGL240W, strain doc1, stronger effect = lower value 0.929 | locus YGL248W, strain PDE1, stronger effect = lower value 1.03 | locus YGL253W, strain hxk2, stronger effect = lower value 1 | locus YGR078C, strain PAC10, stronger effect = lower value 1.06 | locus YGR135W, strain pre9, stronger effect = lower value 1.02 | locus YGR252W, strain gcn5, stronger effect = lower value 1 | locus YHR013C, strain ard1, stronger effect = lower value 1.01 | locus YHR027C, strain rpn1, stronger effect = lower value 0.992 | locus YHR030C, strain SLT2, stronger effect = lower value 1 and 1.02 | locus YHR079C, strain IRE1 (second series), stronger effect = lower value 1.01 | locus YHR079C, strain IRE1, stronger effect = lower value 1.04 | locus YHR094C, strain hxt1, stronger effect = lower value 1.01 | locus YHR129C, strain ARP1, stronger effect = lower value 1.02 | locus YHR142W, strain chs7, stronger effect = lower value 1.03 | locus YHR200W, strain rpn10, stronger effect = lower value 1.02 | locus YIL066C, strain RNR3, stronger effect = lower value 1.05 | locus YIL073C, strain SPO22, stronger effect = lower value 1.12 | locus YIL125W, strain kgd1, stronger effect = lower value 1 | locus YIR030C, strain dcg1, stronger effect = lower value 1.02 | locus YJL092W, strain hpr5, stronger effect = lower value 1.01 | locus YJL095W, strain BCK1 (second series), stronger effect = lower value 1.01 | locus YJL095W, strain BCK1, stronger effect = lower value 1.1 and 1 | locus YJL115W, strain asf1, stronger effect = lower value 0.999 | locus YJL129C, strain trk1, stronger effect = lower value 1.05 | locus YJL134W, strain LCB3, stronger effect = lower value 0.993 | locus YJL154C, strain vps35, stronger effect = lower value 0.996 | locus YJL164C, strain tpk1, stronger effect = lower value 1.02 | locus YJL166W, strain qcr8, stronger effect = lower value 1.01 | locus YJL168C, strain set2, stronger effect = lower value 0.997 | locus YJL187C, strain SWE1 (second series), stronger effect = lower value 1.05 | locus YJL187C, strain SWE1, stronger effect = lower value 0.998 | locus YJR043C, strain POL32, stronger effect = lower value 1.02 | locus YJR066W, strain TOR1, stronger effect = lower value 0.93 | locus YJR075W, strain HOC1, stronger effect = lower value 1.06 | locus YKL009W, strain mrt4, stronger effect = lower value 1.04 | locus YKL068W, stronger effect = lower value 0.987 | locus YKL085W, strain MDH1 (second series), stronger effect = lower value 1 | locus YKL085W, strain MDH1, stronger effect = lower value 1 | locus YKL160W, strain elf1, stronger effect = lower value 1.03 | locus YKR001C, strain vps1, stronger effect = lower value 1.03 | locus YKR026C, strain gcn3, stronger effect = lower value 1.01 | locus YKR091W, strain srl3, stronger effect = lower value 1.01 | locus YLL001W, strain dnm1, stronger effect = lower value 1.02 | locus YLL026W, stronger effect = lower value 1.01 | locus YLL041C, strain sdh2, stronger effect = lower value 0.997 | locus YLR027C, strain aat2, stronger effect = lower value 1.01 | locus YLR039C, strain RIC1, stronger effect = lower value 1.09 | locus YLR058C, strain SHM2, stronger effect = lower value 0.965 | locus YLR102C, strain apc9, stronger effect = lower value 1.01 | locus YLR113W, strain HOG1, stronger effect = lower value 1.07 | locus YLR221C, strain rsa3, stronger effect = lower value 1.03 | locus YLR258W, strain gsy2, stronger effect = lower value 1 | locus YLR262C, strain YPT6 (second series), stronger effect = lower value 1.01 | locus YLR262C, strain YPT6, stronger effect = lower value 1.14 | locus YLR268W, strain sec22, stronger effect = lower value 1.04 | locus YLR320W, strain mms22, stronger effect = lower value 1.05 | locus YLR330W, strain CHS5, stronger effect = lower value 1 | locus YLR342W, strain FKS1 (second series), stronger effect = lower value 1.01 | locus YLR342W, strain FKS1, stronger effect = lower value 1.01 | locus YLR357W, strain rsc2, stronger effect = lower value 1.02 | locus YLR370C, strain arc18, stronger effect = lower value 1 | locus YLR371W, strain rom2, stronger effect = lower value 1.01 | locus YLR384C, strain iki3, stronger effect = lower value 0.999 | locus YLR418C, strain cdc73, stronger effect = lower value 1.05 | locus YML016C, strain PPZ1, stronger effect = lower value 1.01 | locus YML032C, strain rad52, stronger effect = lower value 0.985 | locus YML120C, strain ndi1, stronger effect = lower value 1.01 | locus YML124C, strain tub3, stronger effect = lower value 1.01 | locus YMR058W, strain fet3, stronger effect = lower value 0.987 | locus YMR078C, strain ctf18, stronger effect = lower value 0.999 | locus YMR125W, strain sto1, stronger effect = lower value 1.01 | locus YMR129W, stronger effect = lower value 1 | locus YMR205C, strain PFK2, stronger effect = lower value 1.05 | locus YMR223W, strain ubp8, stronger effect = lower value 1.02 | locus YMR231W, strain pep5, stronger effect = lower value 0.989 | locus YMR263W, strain SAP30, stronger effect = lower value 1.06 | locus YMR307W, strain GAS1, stronger effect = lower value 1.08 | locus YNL067W, strain RPL9B, stronger effect = lower value 1.05 | locus YNL071W, strain lat1, stronger effect = lower value 1.01 | locus YNL183C, strain NPR1, stronger effect = lower value 0.946 | locus YNL209W, strain ssb2, stronger effect = lower value 0.992 | locus YNL233W, strain BNI4, stronger effect = lower value 1.09 | locus YNL248C, strain rpa49, stronger effect = lower value 1.01 | locus YNL250W, strain rad50, stronger effect = lower value 0.986 | locus YNL271C, strain bni1, stronger effect = lower value 1 | locus YNL298W, strain CLA4, stronger effect = lower value 1.01 | locus YNL307C, strain MCK1, stronger effect = lower value 1.03 | locus YNL322C, strain KRE1 (second series), stronger effect = lower value 1.01 | locus YNR049C, strain mso1, stronger effect = lower value 1.01 | locus YNR052C, strain pop2, stronger effect = lower value 0.992 | locus YOL012C, strain htz1 0.989 | locus YOL147C, strain pex11, stronger effect = lower value 1 | locus YOR001W, strain rrp6, stronger effect = lower value 1.02 | locus YOR061W, strain CKA2, stronger effect = lower value 1 | locus YOR069W, strain VPS5, stronger effect = lower value 1.01 | locus YOR070C, strain gyp1, stronger effect = lower value 0.998 | locus YOR080W, strain dia2, stronger effect = lower value 0.998 | locus YOR083W, strain WHI5, stronger effect = lower value 1.04 | locus YOR106W, strain vam3, stronger effect = lower value 1.03 | locus YOR136W, strain idh2, stronger effect = lower value 1.03 | locus YOR144C, strain elg1, stronger effect = lower value 1 | locus YOR184W, strain ser1, stronger effect = lower value 1.05 | locus YOR231W, strain MKK1, stronger effect = lower value 1.04 | locus YOR265W, strain rbl2, stronger effect = lower value 1.01 | locus YOR270C, strain vph1, stronger effect = lower value 1.02 | locus YOR290C, strain snf2, stronger effect = lower value 1.02 | locus YOR316C, strain cot1, stronger effect = lower value 1.01 | locus YPL051W, strain arl3, stronger effect = lower value 0.999 | locus YPL078C, strain atp4, stronger effect = lower value 1.01 | locus YPL106C, strain sse1, stronger effect = lower value 0.995 | locus YPL240C, strain hsp82, stronger effect = lower value 1 | locus YPL241C, strain CIN2, stronger effect = lower value 0.995 | locus YPL256C, strain CLN2, stronger effect = lower value 1.03 | locus YPR119W, strain clb2, stronger effect = lower value 0.999 | locus YPR141C, strain kar3, stronger effect = lower value 0.993 | locus YPR163C, strain tif3, stronger effect = lower value 1 | locus YPR167C, strain met16, stronger effect = lower value 1.01 | strain wtn01, stronger effect = lower value 1.04
